# According to PubChem BioAssay (Tox21):
# Values joined by “and” are separate entries in the source; they are usually repeats but may differ in a detail not shown here. Equal values may be shown once. Results filed as inconclusive are left out. Some compounds were tested as several samples or in several runs, with calls that do not always agree. Active and inactive are the calls of the source. Calls follow the shape of the dose curve; as a rule, active = well fitted activation curve with a large enough effect in the repeat runs; inconclusive = weak or mixed curves; inactive = no such curve, though single readings can be large or run the other way. Starred links: 1 amine or outer side, 2 acyl side, 3 side chain; linkers in the order of their positions; H or OH if unused. Positions of bridges follow the written chain, without caps; N, C: chain ends. Non-standard residues stand in square brackets, D forms with d. Residues, ends and D or L forms follow the SMILES beside them. Chains are numbered I, II in the order given. Actinocin(9to1) = Cc1c2oc3c(C)ccc(C(=O)[*:1])c3nc-2c(C(=O)[*:2])c(N)c1=O; NMeV = CN[C@H](C(=O)O)C(C)C; Sar = CNCC(=O)O
# Target: Nuclear receptor subfamily 1 group I member 3 (Homo sapiens) (UniProt Q14994)
# Sequence (Q14994 whole entry, looked up): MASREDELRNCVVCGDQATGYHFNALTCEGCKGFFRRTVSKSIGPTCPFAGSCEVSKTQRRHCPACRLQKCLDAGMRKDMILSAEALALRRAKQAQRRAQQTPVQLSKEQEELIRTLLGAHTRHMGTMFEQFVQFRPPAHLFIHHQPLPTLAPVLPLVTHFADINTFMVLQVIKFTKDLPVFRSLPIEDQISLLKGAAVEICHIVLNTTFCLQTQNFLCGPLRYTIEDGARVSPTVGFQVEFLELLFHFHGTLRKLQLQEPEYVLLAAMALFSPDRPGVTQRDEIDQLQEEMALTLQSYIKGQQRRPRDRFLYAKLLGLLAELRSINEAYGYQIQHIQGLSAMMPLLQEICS
# Test: qHTS assay to identify small molecule agonists of the constitutive androstane receptor (CAR) signaling pathway (AID 1224839); also: nearly all actives have a fitted effect of over 15% in size;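 as to activation: HepG2 cells stably carrying human CAR and a CYP2B6 luciferase reporter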
# Settings: HepG2 hCAR CYP2B6-luciferase, agonist mode, 24 h; series mostly up to 92.4 µM; activation: at the top concentration
# Description: National Center for Advancing Translational Sciences [NCATS] NIH Chemical Genomics Center [NCGC] U.S. Environmental Protection Agency [EPA] National Institutes of Environmental Health Sciences [NIEHS] National Toxicology Program [NTP] Assay overview: The constitutive androstane receptor (CAR) is a nuclear receptor which regulates multiple drug metabolizing enzymes (DMEs) and transporters. Activating CAR will generally increase the transcription and subsequent translation of CYP2B6 and CYP3A4. These two DMEs represent about 50% of the drug metabolizing potential in the body. […] Recently, there have also been studies performed indicating CARs role in energy metabolism and cancer therapy. Therefore, inducing CARs activity could have a potential effect on diabetes and cancer. Identifying environmental toxins and compounds which modulate CAR, through the use of the Tox21 10K compound collection, will be an important step in determining the toxicity and potential therapeutic effects these factors will have on the human body.
# Assay Protocol Summary: A double-stable (hCAR and CYP2B6-2.2kb) transfected cell line, derived from human hepatoma (HepG2) cells, was utilized for the duration of the quantitative high-throughput screens. The HepG2-CYP2B6-hCAR cells suspended in DMEM culture medium supplemented with 10% FBS, 5 ug/mL blasticidin, 0.5 mg/mL geneticin, 100 U/mL penicillin and 100 ug/mL streptomycin were dispensed at 2500 cells/4 uL/well in 1536-well white solid bottom plates using a Multidrop Combi. After the assay plates were incubated at 37 C/5% CO2 for 4 hrs, 23 nL of compounds at 15 concentrations (from 5-48 columns) or positive control (from 1 to 4 columns) were transferred to the assay plates using a Pintool station. One uL of PK11195, was added using a Flying Reagent Dispenser to generate a final concentration of 0.75 uM PK11195 inside each well. After a 24 hr incubation period at 37 C/5% CO2, four uL of ONE-Glo reagent was added into the assay plates using a Flying Reagent Dispenser. After a 30 min incubation period at room temperature, the luminescence intensity in the assay plates was measured using a ViewLux plate reader.
# % is scaled to controls: 0 for no effect and ±100 for the full control effect; potency is read from the fitted curve at half-maximal effect.
Compound,Potency,activation
CC(=O)N[C@@H](CS)C(=O)O,inactive,–
Nc1ccc2cc3ccccc3cc2c1,27.8 µM (active) and 48.6 µM (active),–
CCCCCCCCCCCCCC[P+](CCCC)(CCCC)CCCC,inactive,–
C=CC(=O)OCCCCCCOC(=O)C=C,inactive,–
O=C(O)CP(=O)(O)O,–,0.829% [at 42.5 µM] (inactive)
CN(C)c1ccc2nc3ccc(=[N+](C)C)cc-3sc2c1,1.54 µM (active) and 750 nM (active),–
"Cc1c2oc3c(C)ccc(C(=O)N[C@@H]4C(=O)N[C@H](C(C)C)C(=O)N5CCC[C@H]5C(=O)N(C)CC(=O)N(C)[C@@H](C(C)C)C(=O)O[C@@H]4C)c3nc-2c(C(=O)N[C@@H]2C(=O)N[C@H](C(C)C)C(=O)N3CCC[C@H]3C(=O)N(C)CC(=O)N(C)[C@@H](C(C)C)C(=O)O[C@@H]2C)c(N)c1=O (I: T[dV]P[Sar][NMeV] / II: T[dV]P[Sar][NMeV]; ester I:1-I:C, II:1-II:C; linker I:N-II:N via Actinocin(9to1))",inactive,–
CCN1CCCC1CNC(=O)c1cc(S(=O)(=O)CC)c(N)cc1OC (stereo not given),–,0.847% [at 42.5 µM] (inactive)
Cc1cc(C2(c3cc(C)c(O)cc3C)OS(=O)(=O)c3ccccc32)c(C)cc1O,–,-0.0297% (inactive)
Cc1cc(C(C)(C)C)c(O)c(C(C)(C)C)c1,–,11.7% [at 42.5 µM] (inactive)
CO[Si](OC)(OC)c1ccccc1,–,-2.39% (inactive)
CC(=O)CC(=O)Nc1ccc2[nH]c(=O)[nH]c2c1,–,-1.59% (inactive)
[Cl][In]([Cl])[Cl],inactive,–
CC(C)(C)c1ccccc1,–,0.618% (inactive)
CCOc1ccccc1C(N)=O,–,4.63% [at 42.5 µM] (inactive)
Cc1c(O)cccc1C(=O)N[C@@H](CSc1ccccc1)[C@H](O)CN1C[C@H]2CCCC[C@H]2C[C@H]1C(=O)NC(C)(C)C,inactive,–
CCN(CC)C(=S)SSC(=S)N(CC)CC,inactive,–
COC(=O)c1cccc(C(=O)OC)c1,inactive,–
CCOC(=O)C(C)C(C)=O (stereo not given),–,-1.72% (inactive)
O=C(OCc1ccccc1)c1ccc(O)cc1,–,7.7% (inactive)

Compound,Potency,activation
Cc1scc2c1N(C(=O)CN1CCN(C)CC1)c1ccccc1NC2=O,–,0.869% [at 42.5 µM] (inactive)
OCC(CO)N[C@H]1C[C@](O)(CO)[C@@H](O)[C@H](O)[C@H]1O,–,0.0066% [at 42.5 µM] (inactive)
O=Nc1ccc(Nc2ccccc2)cc1,17.2 µM (active),–
CCCNC(C)C(=O)Nc1ccccc1C (stereo not given),–,-1.9% [at 42.5 µM] (inactive)
CNC1(C)C2CCC(C2)C1(C)C (stereo not given),–,-2.16% [at 42.5 µM] (inactive)
Oc1c(Cl)cc(Cl)c(Cl)c1Cc1c(O)c(Cl)cc(Cl)c1Cl,inactive,–
COC(=O)/C=C/c1ccccc1,–,-1.05% (inactive)
C[N+]1([O-])CCOCC1,–,-0.439% (inactive)
CN(C)c1ccc(C(=C2C=CC(=[N+](C)C)C=C2)c2ccccc2)cc1,inactive,–
COc1cc(C(=S)N2CCOCC2)ccc1O,–,-3.12% [at 42.5 µM] (inactive)
NC(Cc1ccc(Cl)cc1)C(=O)O (stereo not given),–,0.949% [at 0.349 µM] (inactive)
CC(C)(O)CCC(C)(C)O,–,-0.424% (inactive)
CC(C)(C)NCC(O)COc1ccccc1OCC1CCCO1 (stereo not given),–,1.32% [at 42.5 µM] (inactive)
CCN(CC)CCOc1ccc(/C(=C(\Cl)c2ccccc2)c2ccccc2)cc1,inactive,–
CC(C)CCCCCCc1ccc(O)cc1,inactive and 17.2 µM (active),–
CCCCN(CCO)CCCC,–,-2.22% (inactive)
O=Cc1ccc(Cl)cc1,–,0.0231% (inactive)
C=CS(=O)(=O)O,–,-2.47% (inactive)
O=C(Nc1ccccc1SSc1ccccc1NC(=O)c1ccccc1)c1ccccc1,–,6.17% (inactive)
Nc1nc2ccccc2[nH]1,inactive,–
